Here are results for one sequence from publication PMC7862700, “An all-to-all approach to the identification of sequence-specific readers for epigenetic DNA modifications on cytosine”.

What all share (assay): DAPPL (digital affinity profiling via proximity ligation, sequencing); 10 mM Tris-HCl pH 7.5, 50 mM NaCl, 1 mM DTT, 4% glycerol, room temperature, 30 min; GST-TFs on glutathione beads, 16-mer random dsDNA library, 0.1% formaldehyde crosslink after washing; high values mean tight binding
Experiment [1] deals with T1, FEV (Homo sapiens, UniProt Q99581 1-238).
T1 sequence: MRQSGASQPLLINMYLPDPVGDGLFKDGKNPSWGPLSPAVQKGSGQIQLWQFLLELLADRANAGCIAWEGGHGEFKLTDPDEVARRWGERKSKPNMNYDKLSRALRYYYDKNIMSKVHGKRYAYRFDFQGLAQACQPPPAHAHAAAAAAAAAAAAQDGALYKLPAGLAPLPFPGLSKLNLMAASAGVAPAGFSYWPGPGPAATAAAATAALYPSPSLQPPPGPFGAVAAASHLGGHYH
The note with it: protein: recombinant; tags: N-terminal GST; dsDNA, one strand shown. The method, boiled down: (§1)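 After expression in yeast as GST fusions, human transcription factors were bound to glutathione beads, DNA-barcoded and mixed with a tag-only sample. The pools were incubated with 200 nmole of a 16-mer random double-stranded DNA library in Tris/NaCl/DTT/glycerol buffer (30 min, room temperature), washed and crosslinked with 0.1% formaldehyde. Proximity ligation with BsaI/T4 ligase ran for 1 h at 37 °C, before PCR amplification and sequencing on an Illumina NextSeq500. Binding signal is a hexamer's read frequency for a factor divided by its frequency for the tag-only sample.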

Experiment [2] concerns the target ETV5 (Homo sapiens, UniProt P41161 1-510). The note with it: protein: recombinant; tags: N-terminal GST; dsDNA, one strand shown. An outline of the steps: as §1
The target of experiment [3] is HSF1 (Homo sapiens, UniProt Q00613 1-529). The note with it: protein: recombinant; tags: N-terminal GST; chain copies: 3; dsDNA, one strand shown. An outline of the steps:
as §1

The target in experiment [4] is T2, SPIC (Homo sapiens, UniProt Q8N5J4 1-248).
T2 sequence: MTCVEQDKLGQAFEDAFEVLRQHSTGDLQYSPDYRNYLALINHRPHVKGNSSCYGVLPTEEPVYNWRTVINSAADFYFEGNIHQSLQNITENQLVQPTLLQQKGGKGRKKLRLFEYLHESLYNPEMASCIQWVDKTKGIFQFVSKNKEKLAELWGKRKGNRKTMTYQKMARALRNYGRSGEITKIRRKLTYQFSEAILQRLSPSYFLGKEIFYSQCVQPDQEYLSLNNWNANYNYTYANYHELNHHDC
The note with it: protein: recombinant; tags: N-terminal GST; dsDNA, one strand shown. The method, boiled down: as §1

For experiment [5], the target named is ELF4 (Homo sapiens, UniProt Q99607 1-663). The note with it: protein: recombinant; tags: N-terminal GST; dsDNA, one strand shown. The method, boiled down:
as §1

The target in experiment [6] is T3, ELK4 (Homo sapiens, UniProt P28324-2 1-405).
T3 sequence: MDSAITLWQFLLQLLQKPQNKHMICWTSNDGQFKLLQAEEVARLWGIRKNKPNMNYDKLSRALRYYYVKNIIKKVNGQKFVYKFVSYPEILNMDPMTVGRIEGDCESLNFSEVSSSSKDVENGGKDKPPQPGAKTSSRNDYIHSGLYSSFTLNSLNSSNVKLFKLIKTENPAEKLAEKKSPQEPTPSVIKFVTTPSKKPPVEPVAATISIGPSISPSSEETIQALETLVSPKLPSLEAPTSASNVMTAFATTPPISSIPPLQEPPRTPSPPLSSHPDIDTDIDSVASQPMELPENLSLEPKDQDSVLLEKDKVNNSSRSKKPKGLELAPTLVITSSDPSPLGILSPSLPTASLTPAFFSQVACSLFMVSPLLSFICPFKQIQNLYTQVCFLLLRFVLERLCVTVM
Particulars: protein: recombinant; tags: N-terminal GST; dsDNA, one strand shown. The method, boiled down: as §1

The target in experiment [7] is T4, ETV2 (Homo sapiens, UniProt O00321 1-342).
T4 sequence: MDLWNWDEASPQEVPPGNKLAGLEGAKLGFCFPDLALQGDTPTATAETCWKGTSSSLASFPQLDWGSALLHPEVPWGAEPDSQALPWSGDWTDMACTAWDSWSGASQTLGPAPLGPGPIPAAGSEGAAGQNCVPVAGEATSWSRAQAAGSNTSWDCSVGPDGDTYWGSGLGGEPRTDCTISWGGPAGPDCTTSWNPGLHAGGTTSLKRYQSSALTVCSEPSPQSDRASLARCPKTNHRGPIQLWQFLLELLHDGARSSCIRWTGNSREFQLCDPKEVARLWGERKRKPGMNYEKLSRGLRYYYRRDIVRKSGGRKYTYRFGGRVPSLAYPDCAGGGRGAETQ
Particulars: protein: recombinant; tags: N-terminal GST; dsDNA, one strand shown. The method, boiled down: as §1

The target in experiment [8] is T5, ELF3 (Homo sapiens, UniProt P78545 1-371).
T5 sequence: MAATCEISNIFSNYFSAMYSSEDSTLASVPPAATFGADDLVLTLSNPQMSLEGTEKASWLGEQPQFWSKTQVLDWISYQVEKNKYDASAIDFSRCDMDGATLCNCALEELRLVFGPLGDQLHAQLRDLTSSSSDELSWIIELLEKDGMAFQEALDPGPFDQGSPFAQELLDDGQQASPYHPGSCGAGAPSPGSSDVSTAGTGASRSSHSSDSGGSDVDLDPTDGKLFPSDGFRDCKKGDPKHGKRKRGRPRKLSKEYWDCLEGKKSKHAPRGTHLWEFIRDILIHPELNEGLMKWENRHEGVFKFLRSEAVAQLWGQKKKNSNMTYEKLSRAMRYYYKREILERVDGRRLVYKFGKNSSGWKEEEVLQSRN
The note with it: protein: recombinant; tags: N-terminal GST; dsDNA, one strand shown. An outline of the steps: as §1

The target of experiment [9] is CRX (Homo sapiens, UniProt O43186 1-299). The note with it: protein: recombinant; tags: N-terminal GST; dsDNA, one strand shown. An outline of the steps:
as §1

The target of experiment [10] is ETV1 (Homo sapiens, UniProt P50549 1-477). Particulars: protein: recombinant; tags: N-terminal GST; dsDNA, one strand shown. The method, boiled down: as §1
Experiment [11] addresses T6, ERF (Homo sapiens, UniProt P50548 1-548).
T6 sequence: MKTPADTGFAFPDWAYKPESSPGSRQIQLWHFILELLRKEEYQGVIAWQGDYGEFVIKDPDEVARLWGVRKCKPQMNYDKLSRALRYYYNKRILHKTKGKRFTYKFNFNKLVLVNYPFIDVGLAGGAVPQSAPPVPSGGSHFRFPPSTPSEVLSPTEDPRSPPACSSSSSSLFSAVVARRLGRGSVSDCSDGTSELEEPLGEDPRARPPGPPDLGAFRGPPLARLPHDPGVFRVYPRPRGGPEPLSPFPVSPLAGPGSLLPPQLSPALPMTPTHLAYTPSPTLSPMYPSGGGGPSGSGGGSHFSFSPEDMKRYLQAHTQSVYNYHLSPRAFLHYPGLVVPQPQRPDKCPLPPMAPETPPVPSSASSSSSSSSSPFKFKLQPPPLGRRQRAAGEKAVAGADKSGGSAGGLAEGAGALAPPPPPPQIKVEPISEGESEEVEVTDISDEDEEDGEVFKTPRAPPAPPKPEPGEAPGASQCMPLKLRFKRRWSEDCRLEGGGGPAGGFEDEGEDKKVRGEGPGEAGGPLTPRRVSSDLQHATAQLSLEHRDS
Particulars: protein: recombinant; tags: N-terminal GST; dsDNA, one strand shown. The method, boiled down: as §1

Experiment [12] has as its target T7, ETV3L (Homo sapiens, UniProt Q6ZN32 1-361).
T7 sequence: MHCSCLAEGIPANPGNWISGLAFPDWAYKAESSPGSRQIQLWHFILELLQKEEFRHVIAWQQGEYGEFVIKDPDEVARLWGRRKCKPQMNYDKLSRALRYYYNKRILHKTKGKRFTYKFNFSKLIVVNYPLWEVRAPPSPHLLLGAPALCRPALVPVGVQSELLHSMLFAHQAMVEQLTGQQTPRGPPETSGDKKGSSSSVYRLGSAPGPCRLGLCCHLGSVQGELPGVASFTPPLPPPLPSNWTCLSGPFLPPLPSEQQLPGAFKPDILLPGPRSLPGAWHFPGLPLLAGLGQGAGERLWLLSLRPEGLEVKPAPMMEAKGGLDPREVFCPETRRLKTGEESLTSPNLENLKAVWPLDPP
Particulars: protein: recombinant; tags: N-terminal GST; dsDNA, one strand shown. An outline of the steps: as §1

Experiment [13] addresses T8, ETS2 (Homo sapiens, UniProt P15036 1-469).
T8 sequence: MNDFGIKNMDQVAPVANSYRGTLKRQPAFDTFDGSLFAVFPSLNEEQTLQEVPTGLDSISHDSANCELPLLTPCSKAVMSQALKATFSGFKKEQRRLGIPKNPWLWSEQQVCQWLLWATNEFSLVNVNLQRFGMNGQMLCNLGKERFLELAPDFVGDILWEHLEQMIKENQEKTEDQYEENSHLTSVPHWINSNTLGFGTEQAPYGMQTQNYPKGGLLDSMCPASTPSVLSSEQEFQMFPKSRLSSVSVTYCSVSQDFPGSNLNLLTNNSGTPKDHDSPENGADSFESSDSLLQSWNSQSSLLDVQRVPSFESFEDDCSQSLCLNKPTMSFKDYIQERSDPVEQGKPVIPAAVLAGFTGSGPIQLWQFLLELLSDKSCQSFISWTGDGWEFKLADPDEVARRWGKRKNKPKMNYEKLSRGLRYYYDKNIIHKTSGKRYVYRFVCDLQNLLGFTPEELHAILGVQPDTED
The note with it: protein: recombinant; tags: N-terminal GST; dsDNA, one strand shown. An outline of the steps: as §1

In experiment [14] the target is T9, SPDEF (Homo sapiens, UniProt O95238 1-335).
T9 sequence: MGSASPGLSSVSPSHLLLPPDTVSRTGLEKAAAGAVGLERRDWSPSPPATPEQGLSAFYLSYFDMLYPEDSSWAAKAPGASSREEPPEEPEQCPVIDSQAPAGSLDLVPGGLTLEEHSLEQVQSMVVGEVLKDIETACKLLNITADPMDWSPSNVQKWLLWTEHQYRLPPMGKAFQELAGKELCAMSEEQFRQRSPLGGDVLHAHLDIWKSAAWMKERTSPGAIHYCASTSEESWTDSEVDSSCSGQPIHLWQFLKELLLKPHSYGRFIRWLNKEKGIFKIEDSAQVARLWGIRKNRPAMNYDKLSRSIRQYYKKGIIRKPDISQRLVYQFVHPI
The note with it: protein: recombinant; tags: N-terminal GST; dsDNA, one strand shown. An outline of the steps:
as §1

For experiment [15], the target named is T10, ETV7 (Homo sapiens, UniProt Q9Y603 1-341).
T10 sequence: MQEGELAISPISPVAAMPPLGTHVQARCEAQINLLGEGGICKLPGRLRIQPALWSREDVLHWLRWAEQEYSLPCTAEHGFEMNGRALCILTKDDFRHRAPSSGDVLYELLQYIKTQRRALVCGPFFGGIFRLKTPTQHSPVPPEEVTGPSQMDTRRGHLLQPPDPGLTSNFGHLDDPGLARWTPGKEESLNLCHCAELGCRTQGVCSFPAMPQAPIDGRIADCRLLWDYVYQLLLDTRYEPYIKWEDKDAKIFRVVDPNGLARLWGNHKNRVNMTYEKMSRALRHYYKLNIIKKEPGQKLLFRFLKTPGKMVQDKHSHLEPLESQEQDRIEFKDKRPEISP
The note with it: protein: recombinant; tags: N-terminal GST; dsDNA, one strand shown. The method, boiled down: as §1

The target of experiment [16] is T11, ELF5 (Homo sapiens, UniProt Q9UKW6-2 1-255).
T11 sequence: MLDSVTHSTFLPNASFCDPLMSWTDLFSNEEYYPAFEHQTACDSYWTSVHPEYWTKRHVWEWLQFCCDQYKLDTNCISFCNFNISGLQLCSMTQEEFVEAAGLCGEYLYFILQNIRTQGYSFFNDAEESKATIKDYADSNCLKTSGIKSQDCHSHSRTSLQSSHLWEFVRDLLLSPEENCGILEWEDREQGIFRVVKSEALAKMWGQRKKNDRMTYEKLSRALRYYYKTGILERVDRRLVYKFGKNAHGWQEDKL
Particulars: protein: recombinant; tags: N-terminal GST; dsDNA, one strand shown. An outline of the steps: as §1

Experiment [17] has as its target T12, ETV3 (Homo sapiens, UniProt P41162-2 1-143).
T12 sequence: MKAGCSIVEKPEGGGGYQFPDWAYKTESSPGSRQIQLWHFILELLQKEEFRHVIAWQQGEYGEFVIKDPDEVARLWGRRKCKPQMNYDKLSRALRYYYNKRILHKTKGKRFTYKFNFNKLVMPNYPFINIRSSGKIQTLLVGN
The note with it: protein: recombinant; tags: N-terminal GST; dsDNA, one strand shown. The method, boiled down:
as §1

Experiment [18] addresses ETV6 (Homo sapiens, UniProt P41212 1-452). Particulars: protein: recombinant; tags: N-terminal GST; dsDNA, one strand shown. An outline of the steps:
as §1

Sequence of ETV6 (P41212 whole entry): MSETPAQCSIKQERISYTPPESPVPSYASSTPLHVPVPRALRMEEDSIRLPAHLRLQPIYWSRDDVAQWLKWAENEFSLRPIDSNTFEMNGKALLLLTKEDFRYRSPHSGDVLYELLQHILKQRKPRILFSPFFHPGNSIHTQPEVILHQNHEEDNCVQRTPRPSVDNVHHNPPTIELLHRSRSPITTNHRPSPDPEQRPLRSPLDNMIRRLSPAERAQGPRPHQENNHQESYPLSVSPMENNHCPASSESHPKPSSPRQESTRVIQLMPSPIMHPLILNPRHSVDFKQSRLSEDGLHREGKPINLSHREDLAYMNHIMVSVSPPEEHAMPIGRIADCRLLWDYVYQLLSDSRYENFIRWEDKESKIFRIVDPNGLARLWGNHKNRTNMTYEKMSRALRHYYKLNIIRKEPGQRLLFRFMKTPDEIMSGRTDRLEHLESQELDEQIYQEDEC
Sequence of ETV1 (P50549 whole entry): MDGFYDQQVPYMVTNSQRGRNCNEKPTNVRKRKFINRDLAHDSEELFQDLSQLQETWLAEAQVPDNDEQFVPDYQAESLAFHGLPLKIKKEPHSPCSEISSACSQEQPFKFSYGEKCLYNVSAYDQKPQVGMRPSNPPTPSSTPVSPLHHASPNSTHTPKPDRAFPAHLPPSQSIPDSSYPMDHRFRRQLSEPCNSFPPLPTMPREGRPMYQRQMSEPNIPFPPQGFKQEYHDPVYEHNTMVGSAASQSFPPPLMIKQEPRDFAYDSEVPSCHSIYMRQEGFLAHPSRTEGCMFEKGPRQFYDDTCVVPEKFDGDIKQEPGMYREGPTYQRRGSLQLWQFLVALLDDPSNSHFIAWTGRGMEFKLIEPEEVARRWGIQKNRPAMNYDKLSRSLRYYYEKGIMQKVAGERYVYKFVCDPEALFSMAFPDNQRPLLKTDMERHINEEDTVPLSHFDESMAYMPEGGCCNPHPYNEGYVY
Sequence of ELF4 (Q99607 whole entry): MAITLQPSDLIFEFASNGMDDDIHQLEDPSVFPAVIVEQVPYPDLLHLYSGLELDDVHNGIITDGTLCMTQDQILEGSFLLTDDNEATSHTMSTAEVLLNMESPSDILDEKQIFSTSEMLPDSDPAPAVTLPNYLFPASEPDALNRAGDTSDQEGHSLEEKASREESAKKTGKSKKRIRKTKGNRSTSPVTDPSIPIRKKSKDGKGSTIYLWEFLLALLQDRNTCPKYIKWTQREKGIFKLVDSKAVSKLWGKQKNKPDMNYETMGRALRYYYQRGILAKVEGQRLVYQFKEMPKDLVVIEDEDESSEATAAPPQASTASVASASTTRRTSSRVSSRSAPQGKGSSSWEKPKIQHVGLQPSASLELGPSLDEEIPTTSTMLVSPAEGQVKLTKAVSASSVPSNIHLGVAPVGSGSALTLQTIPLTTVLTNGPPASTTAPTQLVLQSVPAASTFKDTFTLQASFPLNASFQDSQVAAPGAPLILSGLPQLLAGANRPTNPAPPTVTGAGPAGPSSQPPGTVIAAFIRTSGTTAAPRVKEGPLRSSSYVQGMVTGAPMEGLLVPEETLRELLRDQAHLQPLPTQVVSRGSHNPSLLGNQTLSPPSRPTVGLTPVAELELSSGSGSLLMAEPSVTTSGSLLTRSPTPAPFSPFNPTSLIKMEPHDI
Sequence of HSF1 (Q00613 whole entry): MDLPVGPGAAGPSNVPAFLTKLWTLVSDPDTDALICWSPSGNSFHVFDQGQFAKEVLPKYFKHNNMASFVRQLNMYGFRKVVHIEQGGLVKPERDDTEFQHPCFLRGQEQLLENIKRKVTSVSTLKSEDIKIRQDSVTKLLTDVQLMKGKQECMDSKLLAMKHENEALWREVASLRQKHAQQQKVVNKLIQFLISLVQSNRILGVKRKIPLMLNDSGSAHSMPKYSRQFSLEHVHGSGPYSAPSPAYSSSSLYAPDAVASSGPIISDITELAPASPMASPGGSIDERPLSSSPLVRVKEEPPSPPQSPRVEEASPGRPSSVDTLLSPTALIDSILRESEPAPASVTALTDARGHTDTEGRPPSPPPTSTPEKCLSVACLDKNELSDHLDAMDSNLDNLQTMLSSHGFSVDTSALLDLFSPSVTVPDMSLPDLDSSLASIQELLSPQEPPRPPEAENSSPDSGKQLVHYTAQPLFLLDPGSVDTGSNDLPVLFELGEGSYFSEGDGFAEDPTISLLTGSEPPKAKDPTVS
Sequence of ETV5 (P41161 whole entry): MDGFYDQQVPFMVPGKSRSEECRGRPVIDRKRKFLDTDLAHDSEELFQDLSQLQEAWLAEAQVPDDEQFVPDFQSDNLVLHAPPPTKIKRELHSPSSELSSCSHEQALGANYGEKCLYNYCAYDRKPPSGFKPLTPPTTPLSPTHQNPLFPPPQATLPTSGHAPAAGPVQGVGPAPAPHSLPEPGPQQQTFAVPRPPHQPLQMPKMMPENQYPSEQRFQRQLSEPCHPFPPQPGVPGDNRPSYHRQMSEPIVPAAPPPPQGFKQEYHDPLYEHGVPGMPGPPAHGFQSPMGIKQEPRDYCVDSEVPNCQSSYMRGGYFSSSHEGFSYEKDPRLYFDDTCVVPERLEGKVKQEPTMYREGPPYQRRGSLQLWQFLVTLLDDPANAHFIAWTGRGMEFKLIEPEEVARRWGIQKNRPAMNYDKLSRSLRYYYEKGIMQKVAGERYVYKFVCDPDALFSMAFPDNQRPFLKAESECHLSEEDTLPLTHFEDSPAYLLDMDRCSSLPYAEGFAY
Sequence of CRX (O43186 whole entry): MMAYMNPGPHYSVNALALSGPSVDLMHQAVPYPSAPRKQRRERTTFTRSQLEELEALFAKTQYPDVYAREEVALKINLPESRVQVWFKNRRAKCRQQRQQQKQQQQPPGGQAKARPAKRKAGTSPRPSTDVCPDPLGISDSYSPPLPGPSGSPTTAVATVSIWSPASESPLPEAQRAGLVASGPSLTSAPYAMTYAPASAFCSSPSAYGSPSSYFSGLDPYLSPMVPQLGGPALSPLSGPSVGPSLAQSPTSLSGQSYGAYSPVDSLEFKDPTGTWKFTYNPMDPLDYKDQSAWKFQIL

On to GCTTTC, for which the binding signal in [1] is 1.25 fold enrichment (6-mer frequency, TF over GST control); in experiment [2], 1.24 fold enrichment (6-mer frequency, TF over GST control); in [3], 1.35 fold enrichment (6-mer frequency, TF over GST control); in experiment [4] it was 1.06 fold enrichment (6-mer frequency, TF over GST control); in experiment [5], 1.23 fold enrichment (6-mer frequency, TF over GST control); in experiment [6], 1.26 fold enrichment (6-mer frequency, TF over GST control). The binding signal in experiment [7] was 1.59 fold enrichment (6-mer frequency, TF over GST control); in experiment [8], 1.47 fold enrichment (6-mer frequency, TF over GST control); in [9] it was 1.33 fold enrichment (6-mer frequency, TF over GST control); in experiment [10] it was 1.35 fold enrichment (6-mer frequency, TF over GST control); in experiment [11], 1.28 fold enrichment (6-mer frequency, TF over GST control); in experiment [12] it was 1.29 fold enrichment (6-mer frequency, TF over GST control). The binding signal is 1.24 fold enrichment (6-mer frequency, TF over GST control) in [13]; 1.18 fold enrichment (6-mer frequency, TF over GST control) in [14]; 1.31 fold enrichment (6-mer frequency, TF over GST control) in [15]; 1.23 fold enrichment (6-mer frequency, TF over GST control) in [16]; 1.25 fold enrichment (6-mer frequency, TF over GST control) in experiment [17]; 1.23 fold enrichment (6-mer frequency, TF over GST control) in [18].
